High-throughput results: PubChem, National Center for Advancing Translational Sciences (NCATS)
Shiga inhibitor – inhibitors of Shiga toxin in Vero cells | Vero cells, Shiga toxin protein synthesis inhibition reporter | inhibition, % at 38.7 µM | 290,000 tested, 9.2% active | AID 2315; in the data active means inhibition mostly above about 28%, no sharp cut-off; inactive means mostly below about 43%
Cycloheximide cs – affects cycloheximide protein synthesis inhibition readout, counter-screen; cell reporter, cycloheximide protein synthesis inhibition counterscreen; max response, %; 300,000 tested, 12% active; AID 2314; in the data active means max response mostly above about 13%, no sharp cut-off; inactive means mostly below about 14%; further: read at 38.3 µM for the half of the compounds with a filed dose
Pf growth 96h – P. falciparum growth inhibition at 96 hours; P. falciparum luciferase reporter growth, 96 h; 320,000 tested, 6.9% active; Potency, µM (titrated, usually from 28.7 µM), most hits filed as inhibitors; active means well fitted inhibition curve with a large enough effect; inconclusive means small, poorly fitted or top-dose-only effect, or another doubt; inactive means no such curve, though single readings can be large or run the other way
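Plates of compound plus infected erythrocytes (2% hematocrit, 0.05% parasitemia final) incubate 96 hours, 37 C, 5% CO2. Detection reagent added; reduced luminescence from the parasites' luciferase reporter flags inhibition.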
SARS PLpro yeast – blocks SARS-CoV papain-like protease in a yeast assay. Potency, µM (highest dose often 32.9 µM), usual class: activators. AID 485353. S. cerevisiae expressing SARS-CoV PLpro, growth rescue. 330,000 tested, 0.19% active; further: nearly all actives have a fitted effect of over 55% in size
Pf growth 48h – P. falciparum growth inhibition at 48 hours (one generation) | P. falciparum luciferase growth in erythrocytes, 48 h | Potency, µM (top dose mostly 28.7 µM), hits mostly inhibitors | 310,000 tested, 5.9% active | AID 504832; active means well fitted inhibition curve with a large enough effect; inconclusive means small, poorly fitted or top-dose-only effect, or another doubt; inactive means no such curve, though single readings can be large or run the other way
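Luciferase-expressing parasites in RBCs, 2% Hct / 0.1% parasitemia final; RPMI 1640 + 0.5% Albumax; 37 C, 5% CO2, one generation; luminescence read-out, lower signal = inhibition.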
NS1 inh – blocks influenza NS1 protein function; Potency, µM (highest dose often 46.1 µM); 270,000 tested, 0.4% active; further: actives are rising curves; nearly all actives have a fitted effect of over 50% in size
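Growth recovery, yeast-based: influenza A NS1 expressed in S. cerevisiae causes slow growth, and suppressors are detected by OD600. The parent strain without NS1 is used as positive control.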
Large screens that a line does not name were inactive. A selection: hits, their analogues and other compounds. The true share with any hit is near 21%. Unless noted, the call rests on the fitted dose curve.

O=[N+]([O-])c1cccc2ccc(N3CCOCC3)nc12	Pf growth 96h inconclusive (no result: Shiga inhibitor)
CC(C)(C)C(=O)Nc1ccc(Sc2ccc([N+](=O)[O-])cc2)cc1	Pf growth 96h 2.3µM, Pf growth 48h inconclusive
O=C(c1ccccn1)N1N=C2/C(=C/c3ccccc3)CCCC2C1c1ccccc1 (centres undefined)	Pf growth 96h inconclusive, Pf growth 48h inconclusive
COc1ccc(/C=N/N2CCN(Cc3ccccc3)CC2)cc1	none
COc1ccc(OC)c(NC(=O)CN2c3cccc4cccc(c34)S2(=O)=O)c1	none (no result: Shiga inhibitor, Cycloheximide cs, Pf growth 96h, Pf growth 48h, NS1 inh)
O=C(NCCCn1ccnc1)c1cc2ccccc2oc1=O	Cycloheximide cs 13
Cc1noc(C)c1COC(=O)c1ccccc1Oc1ccccc1	Pf growth 96h 13.1µM
c1ccc2c(-c3cc(C4CCNCC4)[nH]n3)cccc2c1	none (no result: NS1 inh)
CC(=O)c1c(C)nc(-c2ccc(Cl)cc2)nc1N=CN(C)C	Shiga inhibitor 70.3, Cycloheximide cs 45.7, Pf growth 96h inconclusive
CC(C)OC(=O)c1cccc(-c2ccc(C=O)o2)c1	Shiga inhibitor 80, Cycloheximide cs 77
O=C(Nc1cc(S(=O)(=O)N2CCOCC2)ccc1Cl)C1CCC1	none (no result: Shiga inhibitor, Cycloheximide cs, NS1 inh)
O=C(O)COc1ccc(/C=C/c2nc3ccc([N+](=O)[O-])cc3s2)cc1	none
O=C(NCCCO)C(=O)NCCc1ccc(Cl)cc1	Pf growth 96h inconclusive
Oc1cccc(/C=N/Nc2nn3cnnc3c3ccccc23)c1	none
COc1ccc(C(C)=O)cc1CSc1nnc(Nc2c(C)cccc2C)s1	Pf growth 96h 9.3µM, Pf growth 48h inconclusive
CC(=O)OC1OCCOC1NC(=S)NCc1ccco1 (centres undefined)	none
COC(=O)C1=C(c2c(C)noc2C)C[C@@H]2CC[C@H]1N2C(=O)N1CCOCC1	none (no result: Shiga inhibitor, Cycloheximide cs, NS1 inh)
COc1ccccc1N1CCN(Cc2cc(=O)c(OCC(=O)NC3CCCC3)co2)CC1	Pf growth 96h inconclusive, Pf growth 48h inconclusive (no result: Shiga inhibitor, Cycloheximide cs, NS1 inh)
O=C1NC[C@@H](c2ccccc2)OC(=O)[C@@H](Cc2ccc(F)cc2)C/C=C\C[C@@H]1CC(=O)N(CCO)Cc1ccccc1	none (no result: Shiga inhibitor, Cycloheximide cs, Pf growth 96h, Pf growth 48h, NS1 inh)
CC(=O)Oc1ccccc1C(=O)Oc1ccc(/C=N/n2cnnc2)cc1	Pf growth 96h 8.3µM
CC(C)N1CCN(Cc2ccc3c(c2)Cc2ccccc2-3)CC1CCO (centres undefined)	Pf growth 96h inconclusive, Pf growth 48h inconclusive
O=[N+]([O-])c1cccc2ccc(/C=C/c3ccc(F)cc3)nc12	Shiga inhibitor 94.7, Cycloheximide cs 131.5, Pf growth 48h inconclusive
O=C(CSc1ccc(-c2ccccn2)nn1)N1CCCCC1	Shiga inhibitor 72.1, Cycloheximide cs 30.8 (no result: NS1 inh)
Cc1cc(C(=O)NN=C(CCC(=O)O)c2cccs2)c(C)o1	none (no result: Shiga inhibitor, Cycloheximide cs, Pf growth 96h, Pf growth 48h, NS1 inh)
Cc1ccc2nsnc2c1NC(=O)c1cncc(Br)c1	none (no result: NS1 inh)
CCOC(=O)c1c(CN2CCN(c3ccccc3)CC2)oc2cc(Br)c(O)cc12	Pf growth 96h inconclusive, Pf growth 48h 1.7µM
COc1ccc(CCNCC(C)c2ccccc2)cc1 (centres undefined)	none
O=S(=O)(c1ccccc1)N1CCN(C2CCN(Cc3ccccc3)CC2)CC1	Pf growth 48h 0.1µM
COc1ccc(NC(=S)NCc2ccco2)cc1	none
CC(NC(=O)COC(=O)c1cn(-c2ccccc2)nc1-c1cccs1)c1ccccc1 (centres undefined)	Pf growth 96h 3.3µM (no result: Pf growth 48h)
c1cc(CNCCc2ccc3c(c2)OCO3)ccn1	Pf growth 96h 11.7µM (no result: Shiga inhibitor)
COc1ccc(-c2cc(=NCCCCCC(=O)O)c3cc(C)ccc3o2)cc1	Pf growth 96h inconclusive (no result: NS1 inh)
CC(=O)c1ccc(N2CCCCCC2)c(F)c1	Pf growth 96h inconclusive
COC(=O)C1=C(c2ccc(-c3ccccc3)c(F)c2)C[C@@H]2CC[C@H]1N2C(=O)NCc1cc(C)oc1C(F)(F)F	Pf growth 96h inconclusive, Pf growth 48h 2.3µM (no result: Shiga inhibitor, Cycloheximide cs, NS1 inh)
COc1cccc(-c2nnc3n2N=C(C(C)(C)C)CS3)c1	Pf growth 96h 13µM, Pf growth 48h inconclusive
CCN(CC)CCOc1ccc(Cc2ccccc2)cc1	Pf growth 48h inconclusive (no result: Shiga inhibitor, Cycloheximide cs, SARS PLpro yeast, NS1 inh)
CCOC(=O)C1=NN(c2ccccc2)C2=NC(C)=C(C(=O)OC)C(c3ccc(C)cc3)N12 (centres undefined)	Pf growth 96h inconclusive
COc1cccc(-c2nn(-c3ccccc3)cc2C(=O)Nc2nccs2)c1	Pf growth 96h inconclusive, Pf growth 48h 7.4µM, NS1 inh inconclusive
COC(=O)c1ccc(NC(=O)CCN2C(=O)NC(C)(C)C2=O)cc1	none (no result: Shiga inhibitor, Cycloheximide cs, NS1 inh)
Cc1cs/c(=N\N=C\c2ccccc2)n1Cc1ccco1	Cycloheximide cs 22.6, Pf growth 96h inconclusive
NOCc1ccccc1	Cycloheximide cs 32.2 (no result: Pf growth 96h, SARS PLpro yeast, Pf growth 48h, NS1 inh)
CCN(CC)CCCn1c(C)cc2c(c1=O)C(c1ccc(OC)c(OC)c1OC)C(C#N)=C(N)O2 (centres undefined)	Pf growth 96h 0.928µM, Pf growth 48h inconclusive
Cc1cc2nc(/N=C(\N)NC(=O)N3c4ccccc4Sc4ccccc43)nc(C)c2cc1C	Pf growth 96h inconclusive, Pf growth 48h 8.3µM
CC(=O)Nc1ccc(NC(=O)C(Cc2ccccc2)NC(=O)C2CCC(C)CC2)cc1 (centres undefined)	Pf growth 96h 0.33µM
COc1ccc(-c2cc(=Nc3ccc(C(=O)O)cc3)c3cc(C)ccc3o2)cc1	Shiga inhibitor 161, Cycloheximide cs 63 (no result: NS1 inh)
Cc1cc(=O)oc2cc(NC(=O)C(CCCCN)NC(=O)C(CC3CCCCC3)NC(=O)OCC3c4ccccc4-c4ccccc43)ccc12 (centres undefined)	none (no result: Pf growth 96h, SARS PLpro yeast, Pf growth 48h, NS1 inh)
CC(=O)c1ccc(NC(=O)c2cn(-c3ccccc3)nc2-c2ccncc2)cc1	SARS PLpro yeast inconclusive
CCCN(CC(=O)Nc1ccccc1C)C(=O)CSc1ccccc1C	Pf growth 48h inconclusive (no result: Shiga inhibitor, Cycloheximide cs, NS1 inh)
CSCCC(NC(=O)c1ccccc1Cl)C(=O)Nc1ccc(C)c(S(=O)(=O)N2CCOCC2)c1 (centres undefined)	Pf growth 96h inconclusive, Pf growth 48h 9.3µM (no result: Shiga inhibitor, Cycloheximide cs, NS1 inh)
O=C(Nc1ccc(Cl)c(S(=O)(=O)N2CCOCC2)c1)c1cccs1	none (no result: Shiga inhibitor, Cycloheximide cs, Pf growth 96h, Pf growth 48h, NS1 inh)
Cc1cccc(NC(=O)c2cn(-c3ccccc3)nc2-c2ccccc2)c1	Cycloheximide cs 13, Pf growth 96h 13µM
